From PubChem BioAssay
For some of these results: Entries with a potency or affinity are not part of this list. Activity calls are given as the source filed them.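 Rule for the calls, unless noted: active = primary screen inhibitor hit that blocks the TRPC4 channel at some tested dose, yielding a dose curve; inactive = the rest.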

Key:
[1] = system: TRPC4 beta (transient receptor potential cation channel C4), mouse; test: activators of mouse TRPC4 channel, confirmation, cell-based, Fluo4 calcium, HEK293 TRPC4beta/mu-opioid, duplicates, 10 µM (AID 2426;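 active = fluorescence ratio normalized to control raised more than 50% in primary screen plus both repeat runs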;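 for activation: percent rise of integrated ratio over buffer wells lacking compound which define 0%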); settings: Fluo4 calcium fluorescence, at 10 µM; active compounds read high
[2] = system: transient receptor potential cation channel C4 beta (TRPC4), mouse; test: activators of mouse TRPC4 channel, confirmation, cell-based, second round, Fluo4, HEK293 TRPC4beta/mu-opioid, 1 µM (AID 2461;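 active = primary screen active and over 50% activation in each of two duplicate runs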;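 for activation: 0% = wells without test compound as baseline of integrated fluorescence ratio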); settings: Fluo4 calcium fluorescence, at 1 µM; active compounds read high
[3] = system: TRPC4 (transient receptor potential cation channel C4 beta), mouse; test: positive allosteric modulators of mouse TRPC4, confirmation, cell-based, second round, Fluo-4, HEK293 TRPC4beta/mu-opioid, 1 µM (AID 2554;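 active = primary screen hit whose fluorescence ratio, in both repeats, exceeds the weak agonist control mean by 3 SD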); settings: DAMGO EC20, Fluo-4 calcium flux, at 1 µM; active compounds read high
[4] = system: TRPC4 beta (transient receptor potential cation channel C4), mouse; test: positive allosteric modulators of mouse TRPC4, confirmation, cell-based, Fluo-4, HEK293 TRPC4beta/mu-opioid (AID 2555;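 active = primary screen hit whose calcium fluorescence ratio, in both repeats, exceeds the weak agonist control mean by 3 SD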); settings: DAMGO EC20, Fluo-4 calcium flux, at 10 µM; active compounds read high
[5] = target: Short transient receptor potential channel 4 (Mus musculus) (UniProt Q9QUQ5); test: inhibitors of mouse TRPC4 channel, confirmation, cell-based, Fluo4, HEK293 TRPC4beta/mu-opioid (AID 2636;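 active = calcium signal cut by more than 3 SD below the full-agonist control yet still positive, in both repeats and the earlier primary screen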); settings: DAMGO, Fluo4 calcium flux, at 10 µM; active compounds read high
[6] = target: Short transient receptor potential channel 4 (Mus musculus) (UniProt Q9QUQ5); test: inhibitors of mouse TRPC4 channel, confirmation, cell-based, second round, Fluo4, HEK293 TRPC4beta/mu-opioid, 1 µM (AID 2637;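 active = calcium signal ratio cut to more than 3 SD under the fully stimulated control mean yet still positive, in both repeats and the primary screen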); settings: Fluo4 calcium flux, DAMGO, at 1 µM; active compounds read high
[7] = target: Short transient receptor potential channel 4 (Mus musculus) (UniProt Q9QUQ5); test: TRPC4 positive allosteric modulators, dose response, cell-based, HEK293 TRPC4/mu-opioid, Fluo-4 calcium, EC20 DAMGO (AID 434941;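 active = earlier screen potentiator hit that boosts the TRPC4 ion channel at some dose, with a dose response; inactive = no potentiation, no dose response, or not a prior hit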;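 note: calcium entry triggered by an EC20 dose of DAMGO at the co-expressed mu-opioid receptor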)
[8] = target: Short transient receptor potential channel 4 (Mus musculus) (UniProt Q9QUQ5); test: mouse TRPC4 channel inhibitors, dose response, cell-based, HEK293 TRPC4/mu-opioid, Fluo-4 calcium (AID 434942)
[9] = target: Short transient receptor potential channel 6 (Mus musculus) (UniProt Q61143); test: inhibition of mouse TRPC6 channel, confirmation, selectivity assay for TRPC4 inhibitor project, cell-based, HEK293, membrane potential dye, duplicate (AID 434948;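 active = active in primary screen and both duplicates, each dropping signal beyond three positive-control SD with fluorescence still positive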); settings: HEK293 TRPC6, membrane potential dye fluorescence, at 10 µM, stimulated with maximal-effect acetylcholine; active compounds read high
[10] = target: Short transient receptor potential channel 6 (Mus musculus) (UniProt Q61143); test: activation of mouse TRPC6 channel, confirmation, selectivity assay for TRPC4 activator project, cell-based, HEK293, membrane potential dye, duplicate (AID 434950;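 active = membrane potential signal rise above negative control mean plus 3 SD in both duplicates, also active in the earlier TRPC4 screen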;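 for activation: 0% = buffer only wells and 100% = acetylcholine maximal-effect wells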); settings: HEK293 TRPC6, membrane potential fluorescence, at 10 µM; active compounds read high
[11] = target: Short transient receptor potential channel 6 (Mus musculus) (UniProt Q61143); test: TRPC6 potentiation by TRPC4 potentiator hits, confirmation, selectivity assay for TRPC4 potentiator project, HEK293 cells, membrane potential dye, duplicate (AID 434952;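 active = compound raising the membrane signal above positive-control mean plus 3 SD in both repeats, and a primary screen hit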); settings: HEK293 TRPC6, membrane potential dye fluorescence, at 10 µM, maximal acetylcholine added after compound; active compounds read high
[12] = target: Short transient receptor potential channel 4 (Mus musculus) (UniProt Q9QUQ5); test: calcium flux activators in TRPC4/5HT1a cells, counter-screen for TRPC4 activator project, cell-based, second counter screen, HEK293 TRPC4/5HT1a, Fluo-4 (AID 434977;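 active = calcium signal rise above buffer-control mean plus 5 SD in both duplicates, and also a hit in the primary screen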;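 for activation: plate controls were assay buffer for no effect and maximal serotonin response for full effect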); settings: Fluo-4 calcium flux, at 10 µM; active compounds read high
[13] = calcium flux inhibitors in TRPC4/5HT1a cells, confirmation, counter-screen for TRPC4 inhibitor project, cell-based, second counter screen, HEK293 TRPC4/5HT1a, Fluo-4 (AID 434978;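 active = primary screen active whose calcium signal fell more than 3 SD beyond the full-serotonin control mean in both duplicate plates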;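 note: serotonin given first at submaximal then at maximal dose after compound preincubation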); settings: Fluo-4 calcium flux, at 10 µM, serotonin added to trigger calcium flux; active compounds read high
[14] = system: TRPC4 (mouse), co-expressed with 5HT1a in HEK293; test: calcium flux potentiators in TRPC4/5HT1a cells, confirmation, counter-screen for TRPC4 potentiator project, cell-based, second counter screen, HEK293 TRPC4/5HT1a, Fluo-4 (AID 434979;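 active = signal rise over 3 SD above mean of control wells given weak agonist, in both repeats and first screen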); settings: Fluo-4 calcium flux, at 10 µM, serotonin added at its EC20 dose; active compounds read high
[15] = calcium flux activation in mu-opioid HEK293 cells, confirmation, counter-screen for TRPC4 activator project, cell-based, HEK293 mu-opioid receptor line (AID 449723;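 active = hit in primary screen, with calcium signal over 5 SD above buffer well mean in both duplicates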;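 note: counter screen cells carry the mu-opioid receptor alone and lack TRPC4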); settings: Fluo-4 calcium fluorescence, at 10 µM; active compounds read high
[16] = calcium flux enhancement in mu-opioid HEK293 cells, confirmation, counter-screen for TRPC4 allosteric potentiator project, cell-based, HEK293 mu-opioid receptor line (AID 449724;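 active = calcium signal rise more than 3 SD above the low-dose agonist control mean, in both duplicate plates and the primary screen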); settings: Fluo-4 calcium flux, at 10 µM, compound added before EC20 DAMGO stimulus; active compounds read high
[17] = thallium flux activation in parental CHO cells, counter-screen for KCNQ1 potentiator project (AID 493006;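 active = duplicate-averaged activation above buffer control mean plus 5 SD of those controls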;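 for activation: fluorescence ratio of max minus min over baseline after K+ and Tl+ depolarization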); settings: parental CHO-K1 cells, FluxOR thallium flux, at 10 µM; active compounds read high
[18] = target: Potassium voltage-gated channel subfamily KQT member 1 (Homo sapiens) (UniProt P51787); test: KCNQ1 potassium channel potentiators, confirmation, FluxOR thallium flux, CHO cells, duplicates (AID 493007;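 active = potentiation averaged over duplicate wells exceeding buffer-only control mean by more than 3 SD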;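 for outcome: cells depolarized by a potassium plus thallium sulfate stimulus after compound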;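 for potentiation: 0% = buffer-only wells and 100% = R-L3 activator control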); settings: KCNQ1 cell line, FluxOR thallium flux fluorescence, at 10 µM; active compounds read high, % of reference activator effect, buffer zero
[19] = target: Potassium voltage-gated channel subfamily KQT member 2 (Rattus norvegicus) (UniProt O88943); test: rat KCNQ2 channel potentiation, selectivity assay for KCNQ1 potentiator project, KCNQ2-CHO-K1 cells (AID 493009;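 active = mean duplicate potentiation above the buffer control mean plus 5 SD of buffer wells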;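 note: assay conditions were tuned for KCNQ1 rather than KCNQ2 modulators; signal is max minus min fluorescence divided by baseline after thallium stimulus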); settings: FluxOR thallium flux fluorescence, at 10 µM; active compounds read high, scaled: buffer 0, activator control 100
[20] = target: Potassium voltage-gated channel subfamily KQT member 1 (Homo sapiens) (UniProt P51787); test: KCNQ1 channel current potentiators, confirmation, orthogonal assay for KCNQ1 potentiator project, IonWorks patch clamp, KCNQ1-CHO cells (AID 493184;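 active = current rise at least 3 SD above the untreated control mean in each of two repeat wells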); settings: automated patch clamp current, at 10 µM; active compounds read high

Chain of Short transient receptor potential channel 4 (Mus musculus) (Q9QUQ5 whole entry, looked up): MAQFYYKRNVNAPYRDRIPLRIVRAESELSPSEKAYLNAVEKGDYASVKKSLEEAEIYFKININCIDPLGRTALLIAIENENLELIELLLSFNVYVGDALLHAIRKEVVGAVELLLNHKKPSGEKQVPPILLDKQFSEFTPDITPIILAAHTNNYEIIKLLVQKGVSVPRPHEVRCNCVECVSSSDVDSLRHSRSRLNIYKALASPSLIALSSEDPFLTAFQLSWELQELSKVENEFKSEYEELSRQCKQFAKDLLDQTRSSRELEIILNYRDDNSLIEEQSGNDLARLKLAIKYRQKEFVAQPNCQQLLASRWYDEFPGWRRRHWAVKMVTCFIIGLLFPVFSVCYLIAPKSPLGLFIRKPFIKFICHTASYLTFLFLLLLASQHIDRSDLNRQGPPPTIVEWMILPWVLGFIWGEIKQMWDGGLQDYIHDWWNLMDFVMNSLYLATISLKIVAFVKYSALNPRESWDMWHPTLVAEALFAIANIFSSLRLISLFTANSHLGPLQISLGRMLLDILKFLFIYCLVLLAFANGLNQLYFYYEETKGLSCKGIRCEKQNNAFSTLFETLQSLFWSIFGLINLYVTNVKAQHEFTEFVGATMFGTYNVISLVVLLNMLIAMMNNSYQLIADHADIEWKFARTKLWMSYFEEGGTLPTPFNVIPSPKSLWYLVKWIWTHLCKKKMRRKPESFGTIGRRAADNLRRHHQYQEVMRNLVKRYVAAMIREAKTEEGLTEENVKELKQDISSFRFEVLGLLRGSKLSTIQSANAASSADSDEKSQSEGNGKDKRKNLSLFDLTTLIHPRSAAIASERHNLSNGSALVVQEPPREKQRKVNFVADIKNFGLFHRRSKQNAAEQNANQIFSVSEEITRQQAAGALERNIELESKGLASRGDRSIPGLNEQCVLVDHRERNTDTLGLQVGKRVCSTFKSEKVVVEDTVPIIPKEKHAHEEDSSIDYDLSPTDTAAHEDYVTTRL
Chain of Short transient receptor potential channel 6 (Mus musculus) (Q61143 whole entry, looked up): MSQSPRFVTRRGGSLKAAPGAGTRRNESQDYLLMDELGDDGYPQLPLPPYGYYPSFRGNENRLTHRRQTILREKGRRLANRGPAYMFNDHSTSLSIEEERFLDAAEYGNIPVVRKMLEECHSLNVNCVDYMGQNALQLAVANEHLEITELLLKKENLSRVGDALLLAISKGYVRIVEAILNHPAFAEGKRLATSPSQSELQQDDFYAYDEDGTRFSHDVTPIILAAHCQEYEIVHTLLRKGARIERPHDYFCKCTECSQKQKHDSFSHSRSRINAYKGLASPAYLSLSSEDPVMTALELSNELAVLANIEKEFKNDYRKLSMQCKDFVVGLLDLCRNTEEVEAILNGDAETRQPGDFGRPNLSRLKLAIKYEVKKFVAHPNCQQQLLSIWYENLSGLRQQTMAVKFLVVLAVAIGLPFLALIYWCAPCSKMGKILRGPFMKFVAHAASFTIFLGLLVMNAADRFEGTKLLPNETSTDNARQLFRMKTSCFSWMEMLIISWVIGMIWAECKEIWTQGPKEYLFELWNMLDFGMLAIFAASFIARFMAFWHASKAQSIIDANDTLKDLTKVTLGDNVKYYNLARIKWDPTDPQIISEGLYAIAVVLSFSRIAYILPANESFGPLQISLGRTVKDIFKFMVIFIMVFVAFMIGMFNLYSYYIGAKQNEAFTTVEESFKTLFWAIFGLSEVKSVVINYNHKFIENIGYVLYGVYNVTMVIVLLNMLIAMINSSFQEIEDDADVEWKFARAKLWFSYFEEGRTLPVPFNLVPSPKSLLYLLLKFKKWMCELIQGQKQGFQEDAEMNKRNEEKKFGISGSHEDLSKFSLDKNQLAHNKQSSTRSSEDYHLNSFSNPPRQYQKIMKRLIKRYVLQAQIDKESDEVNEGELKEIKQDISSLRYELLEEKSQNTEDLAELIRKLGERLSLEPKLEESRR
Chain of Potassium voltage-gated channel subfamily KQT member 1 (Homo sapiens) (P51787 whole entry, looked up): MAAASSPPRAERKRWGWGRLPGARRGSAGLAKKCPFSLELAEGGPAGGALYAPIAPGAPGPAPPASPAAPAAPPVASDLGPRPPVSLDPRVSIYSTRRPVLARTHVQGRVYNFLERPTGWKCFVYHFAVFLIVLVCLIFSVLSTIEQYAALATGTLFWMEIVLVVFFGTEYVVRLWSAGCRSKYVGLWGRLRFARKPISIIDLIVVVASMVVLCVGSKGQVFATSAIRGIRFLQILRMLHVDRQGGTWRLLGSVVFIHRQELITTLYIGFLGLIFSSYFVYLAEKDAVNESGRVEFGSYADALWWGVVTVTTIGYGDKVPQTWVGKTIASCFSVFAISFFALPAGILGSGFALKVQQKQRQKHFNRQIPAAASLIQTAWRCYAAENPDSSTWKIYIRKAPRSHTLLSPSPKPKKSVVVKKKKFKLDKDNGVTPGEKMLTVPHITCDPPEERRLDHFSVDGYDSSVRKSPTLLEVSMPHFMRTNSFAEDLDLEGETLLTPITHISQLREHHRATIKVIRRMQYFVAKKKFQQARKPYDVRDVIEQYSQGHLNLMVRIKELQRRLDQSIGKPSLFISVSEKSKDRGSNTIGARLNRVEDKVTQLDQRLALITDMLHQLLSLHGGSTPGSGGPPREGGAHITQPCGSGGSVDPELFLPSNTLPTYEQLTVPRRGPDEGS
Chain of Potassium voltage-gated channel subfamily KQT member 2 (Rattus norvegicus) (O88943 whole entry, looked up): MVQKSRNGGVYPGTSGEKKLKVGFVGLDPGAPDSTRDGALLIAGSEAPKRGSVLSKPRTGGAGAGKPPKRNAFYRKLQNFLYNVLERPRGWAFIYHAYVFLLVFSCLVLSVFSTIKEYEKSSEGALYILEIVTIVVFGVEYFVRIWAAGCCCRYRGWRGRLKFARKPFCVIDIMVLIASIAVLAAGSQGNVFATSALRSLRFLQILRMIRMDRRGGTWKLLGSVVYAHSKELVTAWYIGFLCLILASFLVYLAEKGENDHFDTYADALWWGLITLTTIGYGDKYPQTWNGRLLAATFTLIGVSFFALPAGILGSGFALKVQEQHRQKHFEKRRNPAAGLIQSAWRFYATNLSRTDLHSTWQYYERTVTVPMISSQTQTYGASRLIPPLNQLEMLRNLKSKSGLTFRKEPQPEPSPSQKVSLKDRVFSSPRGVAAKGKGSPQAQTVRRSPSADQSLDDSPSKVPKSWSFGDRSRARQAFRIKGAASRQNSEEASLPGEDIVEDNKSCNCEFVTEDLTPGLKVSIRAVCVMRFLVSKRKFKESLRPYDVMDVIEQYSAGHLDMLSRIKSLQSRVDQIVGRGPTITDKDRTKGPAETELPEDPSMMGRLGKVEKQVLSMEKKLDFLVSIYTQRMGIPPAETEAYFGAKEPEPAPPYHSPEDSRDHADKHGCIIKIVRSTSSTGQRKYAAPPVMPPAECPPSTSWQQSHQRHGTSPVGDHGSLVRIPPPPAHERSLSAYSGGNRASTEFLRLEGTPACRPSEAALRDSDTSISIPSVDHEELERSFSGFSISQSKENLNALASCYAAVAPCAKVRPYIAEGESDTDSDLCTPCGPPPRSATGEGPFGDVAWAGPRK

Cc1ccc(NS(=O)(=O)c2ccc(C(=O)N3CC(C)CC(C)C3)cc2)cc1 (stereo not given)
activation [1]: 103% (active)
outcome [2]: inactive
outcome [3]: inactive
outcome [4]: inactive
outcome [5]: inactive
outcome [6]: inactive
outcome [7]: inactive
outcome [8]: inactive
outcome [9]: inactive
activation [10]: 65.5% (active)
outcome [11]: inactive
activation [12]: 43.8% (active)
outcome [13]: inactive
outcome [14]: inactive
activation [15]: 25.6% (active)
outcome [16]: inactive
activation [17]: 138% (active)
outcome [18]: inactive
outcome [19]: inactive
outcome [20]: inactive

COc1ccccc1N1CCN(C(c2cccs2)C(C)NC(=O)c2cccs2)CC1 (stereo not given)
outcome [1]: inactive
outcome [2]: inactive
outcome [3]: inactive
outcome [4]: inactive
outcome [5]: inactive
outcome [6]: inactive
outcome [7]: inactive
outcome [8]: inactive
outcome [9]: inactive
activation [10]: 23.5% (active)
outcome [11]: inactive
outcome [12]: inactive
outcome [13]: inactive
outcome [14]: inactive
outcome [15]: inactive
outcome [16]: inactive

Cc1ccc(C(=O)NC(=S)NNC(=O)c2ccccc2)cc1
outcome [1]: inactive
outcome [2]: inactive
outcome [3]: inactive
outcome [4]: inactive
outcome [5]: inactive
outcome [6]: inactive
outcome [7]: inactive
outcome [8]: inactive
outcome [9]: inactive
activation [10]: 31.5% (active)
outcome [11]: inactive
activation [12]: 72.6% (active)
outcome [13]: inactive
outcome [14]: inactive
activation [15]: 12.1% (active)
outcome [16]: inactive

COc1ccc(-c2nc(CN3CCC(C(=O)NC4CCCC4)CC3)c(C)o2)cc1OC
activation [1]: 152% (active)
activation [2]: 70% (active)
outcome [3]: inactive
outcome [4]: inactive
outcome [5]: inactive
outcome [6]: inactive
outcome [7]: inactive
outcome [8]: inactive
outcome [9]: inactive
activation [10]: 57% (active)
outcome [11]: inactive
outcome [12]: inactive
outcome [13]: inactive
outcome [14]: inactive
outcome [15]: inactive
outcome [16]: inactive

CCCOc1ccc(C(=O)NC(=S)NNC(=O)c2c(-c3ccccc3)noc2C)cc1
activation [1]: 107% (active)
outcome [2]: inactive
outcome [3]: inactive
outcome [4]: inactive
outcome [5]: inactive
outcome [6]: inactive
outcome [7]: inactive
outcome [8]: inactive
outcome [9]: inactive
outcome [10]: inactive
outcome [11]: inactive
activation [12]: 92.6% (active)
outcome [13]: inactive
outcome [14]: inactive
activation [15]: 39.4% (active)
outcome [16]: inactive
outcome [17]: inactive
potentiation [18]: 28.5% (active)
outcome [19]: inactive
outcome [20]: inactive

COc1ccc(C(CNC(=O)c2cccc(NS(=O)(=O)c3ccc(C)c(F)c3)c2)N(C)C)cc1 (stereo not given)
activation [1]: 135% (active)
outcome [2]: inactive
outcome [3]: inactive
outcome [4]: inactive
outcome [5]: inactive
outcome [6]: inactive
outcome [7]: inactive
outcome [8]: inactive
outcome [9]: inactive
activation [10]: 28.5% (active)
outcome [11]: inactive
outcome [12]: inactive
outcome [13]: inactive
outcome [14]: inactive
outcome [15]: inactive
outcome [16]: inactive

CC[C@@H](C(=O)[C@@H](C)[C@@H](O)[C@H](C)CCc1ccc(C)c(O)c1C(=O)O)[C@H]1O[C@](CC)([C@H]2CC[C@](O)(CC)[C@H](C)O2)C[C@@H]1C
activation [1]: 472% (active)
outcome [2]: inactive
outcome [3]: inactive
outcome [4]: inactive
outcome [5]: inactive
outcome [6]: inactive
outcome [7]: inactive
outcome [8]: inactive
outcome [9]: inactive
activation [10]: 58.5% (active)
outcome [11]: inactive
activation [12]: 177% (active)
outcome [13]: inactive
outcome [14]: inactive
activation [15]: 82.7% (active)
outcome [16]: inactive
activation [17]: 558% (active)
potentiation [18]: 149% (active)
potentiation [19]: 502% (active)
outcome [20]: inactive

CC(C)(C)c1ccc(C(=O)NC(=S)NNC(=O)c2cccs2)cc1
activation [1]: 226% (active)
outcome [2]: inactive
outcome [3]: inactive
outcome [4]: inactive
outcome [5]: inactive
outcome [6]: inactive
outcome [7]: inactive
outcome [8]: inactive
outcome [9]: inactive
outcome [10]: inactive
outcome [11]: inactive
activation [12]: 199% (active)
outcome [13]: inactive
outcome [14]: inactive
activation [15]: 84.8% (active)
outcome [16]: inactive
activation [17]: 136% (active)
potentiation [18]: 97% (active)
potentiation [19]: 188% (active)
outcome [20]: inactive

Cc1cc(C)c(CN2CCN(Cc3ccc(C)o3)C(CCO)C2)c(-n2cccn2)c1 (stereo not given)
activation [1]: 75% (active)
outcome [2]: inactive
outcome [3]: inactive
outcome [4]: inactive
outcome [5]: inactive
outcome [6]: inactive
outcome [7]: inactive
outcome [8]: inactive
outcome [9]: inactive
activation [10]: 73% (active)
outcome [11]: inactive
outcome [12]: inactive
outcome [13]: inactive
outcome [14]: inactive
outcome [15]: inactive
outcome [16]: inactive
